The results in this text go back to PubChem BioAssay (EPA / NIEHS).

Results filed as inconclusive are left out. Calls of active or inactive are those of the source. Rule for the calls: active = hit-call score of the fitted dose curve at least 0.9, where 1 is the maximum; inconclusive = response in the unintended direction; inactive = score below 0.9.

Assay [1] is described as follows: ATG_XTT_Cytotoxicity: Cytotoxicity Assessment in the Attagene TRANS-FACTORIAL HepG2 Assay (AID 2283584).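 For AC50: cells exposed to compound for 24 h before reading; active means loss of viability signal versus DMSO baseline.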 A digest of the protocol: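 HepG2 human liver cells, transiently transfected with multiple GAL4-UAS reporter units, were dosed and read at 24 h by XTT as cell number. Loss of signal was fitted relative to DMSO negative control baseline.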
Assay [2] is described as follows: TOX21_p53_BLA_p2_viability: Viability Assessment in the Tox21 HCT-116 p53 Agonism Beta-lactamase Assay, Phase 2 (AID 2283591).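 Note: compound exposure lasted 16 h at 37 °C; actives lower the ATP signal meaning cytotoxicity.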 A digest of the protocol:
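HCT-116 p53-bla cells (4000/well) rested 5 h at 37C, then received compounds in DMSO (217-fold dilution) for 16 h at 37C, 5% CO2. After the CCF4 read, CellTiter-Glo was added; ATP luminescence was read after 30 min at room temperature.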

Assay [3] concerns the target Cellular tumor antigen p53 (Homo sapiens) (UniProt P04637). Briefly: TOX21_p53_BLA_p2_ratio: Tox21 HCT-116 p53 Agonism Beta-lactamase Assay, Ratio, Phase 2 (AID 2283592). A digest of the protocol: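 HCT116 cells carrying a p53-responsive beta-lactamase reporter were plated, incubated 5 h at 37C, then dosed with compounds in DMSO (217-fold dilution) for 16 h. CCF4-AM substrate was added for 2 h at room temperature; the 460/530 nm emission ratio gave gain-of-signal activity relative to DMSO.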

Assay [4] can be described thus: TOX21_p53_BLA_p3_viability: Viability Assessment in the Tox21 HCT-116 p53 Agonism Beta-lactamase Assay, Phase 3 (AID 2283593).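 Note: cells exposed to compound for 16 h before reading.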 A digest of the protocol: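 HCT-116 cells (4000/well) rested 5 h at 37C, then got DMSO compounds by pin tool (217-fold dilution) for 16 h at 37C, 5% CO2. After the bla read, CellTiter-Glo was added and luminescence read at 30 min, room temperature.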

Assay [5] has as its target Cellular tumor antigen p53 (Homo sapiens) (UniProt P04637). Kind of assay: TOX21_p53_BLA_p3_ratio: Tox21 HCT-116 p53 Agonism Beta-lactamase Assay, Ratio, Phase 3 (AID 2283596). A digest of the protocol: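 HCT116 p53-bla cells (4000/well) given compound in DMSO (217-fold dilution) after 5 h, incubated 16 h at 37C. CCF4-AM substrate 2 h at room temperature; 460/530 nm emission ratio, gain fitted against DMSO.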

For assay [6] the target is unchanged. Kind of assay: TOX21_p53_BLA_p5_ratio: Tox21 HCT-116 p53 Agonism Beta-lactamase Assay, Ratio, Phase 5 (AID 2283599). A digest of the protocol:
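HCT-116 cells carrying a p53-inducible beta-lactamase reporter were seeded at 4000 cells/well and dosed after 5 h with compound in DMSO (217-fold dilution). After 16 h at 37C, CCF4-AM substrate was added for 2 h, and the 460/530 nm emission ratio was scored as gain-of-signal versus DMSO.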

Assay [7] can be described thus: TOX21_p53_BLA_p5_viability: Viability Assessment in the Tox21 HCT-116 p53 Agonism Beta-lactamase Assay, Phase 5 (AID 2283600). The gist of the method: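 Cells were plated at 4000/well, rested 5 h at 37C, then given compounds in DMSO (217-fold dilution) for 16 h at 37C, 5% CO2. Following the CCF4-AM beta-lactamase read, CellTiter-Glo was added and luminescence was read after 30 min at room temperature.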

Assay [8] has as its target Cellular tumor antigen p53 (Homo sapiens) (UniProt P04637). Kind of assay: TOX21_p53_BLA_p4_ratio: Tox21 HCT-116 p53 Agonism Beta-lactamase Assay, Ratio, Phase 4 (AID 2283601). A digest of the protocol:
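HCT116 cells carrying an inducible beta-lactamase reporter were plated at 4000 cells/well, rested 5 h, then exposed to compounds in DMSO (217-fold dilution) for 16 h at 37C. CCF4-AM substrate was loaded 2 h at room temperature; 460/530 nm emission ratio scored gain-of-signal versus DMSO.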

A short description of assay [9]: TOX21_p53_BLA_p4_viability: Viability Assessment in the Tox21 HCT-116 p53 Agonism Beta-lactamase Assay, Phase 4 (AID 2283597).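 Note: hits lower the luminescence signal meaning cytotoxicity.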 A digest of the protocol:
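HCT116 p53-bla cells (4000/well) rested 5 h at 37C, then received compounds in DMSO (217-fold dilution) for 16 h at 37C, 5% CO2. CellTiter-Glo was added after the CCF4-AM read, and luminescence was read after 30 min at room temperature.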

Cellular tumor antigen p53 (Homo sapiens), sequence (P04637 whole entry, looked up): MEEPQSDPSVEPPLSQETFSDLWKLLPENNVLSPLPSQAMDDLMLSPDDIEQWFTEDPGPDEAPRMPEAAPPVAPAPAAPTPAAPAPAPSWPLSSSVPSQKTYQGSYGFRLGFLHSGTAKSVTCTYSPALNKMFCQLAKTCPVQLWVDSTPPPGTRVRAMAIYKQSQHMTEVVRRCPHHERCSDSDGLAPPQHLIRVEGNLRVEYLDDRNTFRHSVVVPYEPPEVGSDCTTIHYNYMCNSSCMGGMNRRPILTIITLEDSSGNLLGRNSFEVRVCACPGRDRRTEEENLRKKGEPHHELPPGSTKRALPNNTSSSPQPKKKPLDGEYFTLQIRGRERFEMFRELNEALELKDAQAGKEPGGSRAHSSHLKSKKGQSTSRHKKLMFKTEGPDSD

`CN1C(=O)c2ccccc2C1=O`: the molecule was called inactive in assay [1], in assay [2], in [3], in assay [4], in [5] and in [6]. For the same molecule, the result in assay [7] and in assay [8] was inactive.
For the molecule `COC(=O)C=C(C)CCC=C(C)C`, the molecule was classed as inactive in assay [1], in assay [2], in [3], in assay [4], in assay [5] and in assay [6].
As to `CCO/C=C1\N=C(c2ccccc2)OC1=O`, the outcome in assay [1], in assay [2], in assay [3], in [4], in assay [5] and in assay [9] was inactive. The outcome in assay [6] and in assay [8] was inactive.
`Cc1cccc(Nc2ccccc2)c1`: the molecule was called inactive in assay [1], in assay [2], in [3], in [5], in assay [9] and in assay [6]. In addition, the outcome in assay [8] was inactive.
For the molecule `C=C(C#N)C(=O)OCC`, the molecule was classed as inactive in [1], in assay [2], in assay [3], in assay [4], in assay [5] and in [6]. The outcome in assay [8] was inactive.
In the case of `CCCC(=O)OC(C)(C)Cc1ccccc1`, the outcome in assay [1], in [2], in [3], in [4], in [5] and in [6] was inactive. Besides, the molecule was classed as inactive in assay [7] and in assay [8].
Consider `[O-]n1ccccc1=S.[O-]n1ccccc1=S.[Zn+2]`, for which the AC50 in assay [1] was 2870 nM (active); in assay [2] it was 14.3 µM (active) [middle of 4 runs]; in [3] it was 33.8 µM (active) [middle of 4 runs]; in assay [4], 20.3 µM (active) [middle of 4 runs]; in assay [5], 35.7 µM (active) [middle of 4 runs]; in [6] it was 24.8 µM (active) [middle of 4 runs]. The AC50 in assay [7] was 19.1 µM (active) [middle of 4 runs]; in assay [8], 21.1 µM (active) [middle of 4 runs].
As to `CCOC(=O)c1ccc(N)cc1`, the molecule was called inactive in [1], in assay [2], in [3], in assay [4], in assay [5] and in assay [6]. In addition, in [8], the result was inactive.
Consider `CC(C)(C)c1ccc(C(=O)O)cc1`, for which the outcome in assay [1], in assay [2], in assay [3], in [5], in assay [6] and in assay [7] was inactive. Further, the outcome in assay [8] was inactive.
`C#CC(C)(O)CC(C)C` (configuration not stated): the molecule was called inactive in [1], in assay [2], in [3], in assay [4] and in [6].
`Cc1ccc2c(c1)C(=O)OC2=O`: the molecule was called inactive in assay [1], in assay [2], in [3], in assay [4], in [9] and in assay [6]. Besides, the result in assay [7] and in [8] was inactive.
With `CCOC(=O)C1OC1c1ccccc1` (configuration not stated), the molecule was called inactive in assay [1], in assay [2], in assay [3], in assay [4], in assay [5] and in assay [6]. In addition, the result in assay [7] and in assay [8] was inactive.
For `CCCCSCCCC`, the outcome in assay [1], in assay [2], in [3], in [5], in [6] and in assay [7] was inactive.
As to `CCCCCCOC(=O)C(C)C`, the molecule was classed as inactive in assay [1], in assay [2], in [3], in assay [4], in assay [5] and in [6]. For the same molecule, in assay [8], the outcome was inactive.
Take `CCC(C)S` (configuration not stated): the molecule was classed as inactive in assay [1], in assay [2], in [3], in [4], in assay [6] and in assay [7].
On to `O=c1[nH]c(=O)c2cn[nH]c2[nH]1`, for which the outcome in [1], in [2], in assay [3], in [4], in [5] and in assay [6] was inactive. For the same molecule, the outcome in assay [8] was inactive.
As to `CC(C)C(OC(=O)c1ccccc1)C(C)(C)COC(=O)c1ccccc1` (configuration not stated), the molecule was called inactive in assay [1], in assay [2], in assay [3], in assay [4], in assay [9] and in [6]. Moreover, the call in [7] was inactive.
Take `CCOC(=O)CCc1ccccc1`: the molecule was called inactive in [1], in assay [2], in assay [3], in assay [4] and in [7].
For `O=C(O)CNc1ccccc1`, the result in assay [1], in assay [2], in [3], in assay [4], in [5] and in assay [6] was inactive. In addition, the call in assay [7] and in [8] was inactive.
`O=C1NC2NC(=O)NC2N1` (configuration not stated): the molecule was called inactive in assay [1], in assay [2], in [3], in assay [5], in assay [9] and in assay [6]. Moreover, the molecule was classed as inactive in assay [7] and in assay [8].
As to `C=C(C)C(=O)OCCOCCOCCOC(=O)C(=C)C`, the molecule was called inactive in assay [1], in assay [2], in assay [3], in assay [4], in assay [5] and in [6]. Moreover, the molecule was called inactive in [7] and in assay [8].
With `CCCCCC(=O)CC`, the molecule was classed as inactive in assay [1], in [2], in assay [3], in assay [4], in [5] and in assay [6]. Moreover, the molecule was classed as inactive in assay [7] and in assay [8].
`C#CC(C)N(C)C(=O)Nc1ccc(Cl)cc1` (configuration not stated): the call in assay [1], in assay [2], in assay [3], in assay [5], in [9] and in assay [6] was inactive. Also, the result in assay [8] was inactive.
Turning to `NC1CCCCC1N` (configuration not stated), the outcome in assay [1], in [2], in assay [3], in [4], in [9] and in assay [6] was inactive. Besides, the call in assay [7] and in [8] was inactive.

For orientation: AC50 means the concentration giving half of the maximal activity seen.
